Compound activity deposited in PubChem BioAssay by National Center for Advancing Translational Sciences (NCATS).
Hits are enriched below; roughly 19% of the tested compounds scored in any of these assays.
Gal4-VP16 FLuc: inhibits Gal4-VP16 luciferase reporter, ROR gamma counter-screen; Drosophila S2 Gal4-VP16 UAS-luciferase, luminescence, 20 h; Potency, µM (titrated, usually from 53.6 µM), for inactives: top-dose activity, negative = inhibition, hits mostly inhibitors; hit rate 3.5% among 310,000;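 also: Gal4-VP16 expression switched on by copper sulfate through the metallothionein promoter; nearly all actives have a fitted effect of over 50% in size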
DT40 TDP1 CPT: growth inhibition of DT40 Tdp1-/-;hTDP1 cells with camptothecin (screen for TDP1 inhibitors). Potency, µM (top dose mostly 46.2 µM), for inactives: at the highest dose activity change, negative = growth inhibition, actives largely listed as inhibitors. chicken DT40 Tdp1-/-;hTDP1 cells + 20 nM CPT, ATP luminescence, 48 h. hit rate 12% among 420,000; also: nearly all actives have a fitted effect of over 55% in size
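Chicken DT40 Tdp1-/- cells complemented with human TDP1, 400 cells/well, exposed to compounds plus 20 nM camptothecin for at least 48 h at 37 C; viability read as ATP content by CellTiter-Glo luminescence.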
RORgamma inh: ROR gamma (mouse) transcription inhibition | AID 2551 | hit rate 5.4% among 310,000 | Drosophila S2 Gal4-RORgamma UAS-luciferase reporter, 20 h | Potency, µM (doses to about 53.6 µM), for inactives: top-dose activity change, negative = inhibition, usual class: inhibitors | P51450; also: nearly all actives have a fitted effect of over 60% in size
Target sequence (P51450 whole entry, looked up, the tested form may be a part): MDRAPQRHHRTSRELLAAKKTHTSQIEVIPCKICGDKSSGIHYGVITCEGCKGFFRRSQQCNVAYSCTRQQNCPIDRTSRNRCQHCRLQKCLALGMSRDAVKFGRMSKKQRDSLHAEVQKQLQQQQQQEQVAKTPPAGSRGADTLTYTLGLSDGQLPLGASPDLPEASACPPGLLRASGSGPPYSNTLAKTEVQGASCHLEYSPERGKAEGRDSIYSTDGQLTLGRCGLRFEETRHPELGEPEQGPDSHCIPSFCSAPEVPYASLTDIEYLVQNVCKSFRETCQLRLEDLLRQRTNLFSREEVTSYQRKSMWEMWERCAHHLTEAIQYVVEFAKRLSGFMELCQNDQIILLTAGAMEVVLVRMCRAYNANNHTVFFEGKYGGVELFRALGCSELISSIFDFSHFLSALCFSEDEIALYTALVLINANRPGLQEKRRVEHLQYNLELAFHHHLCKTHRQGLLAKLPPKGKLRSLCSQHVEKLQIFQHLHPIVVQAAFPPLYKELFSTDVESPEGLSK
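Stably transfected Drosophila Schneider cells are the test system, with ROR gamma fused to Gal4 and luciferase under UAS control; luminescence is read after 20 hr of 700 uM copper sulfate induction at ambient temperature.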
DT40 TDP1 no CPT: qHTS for Inhibitors of human tyrosyl-DNA phosphodiesterase 1 (TDP1): qHTS in cells in absence of CPT. DT40 Tdp1-/- hTDP1 cells, no CPT, ATP luminescence, 48 h. Potency, µM (titrated, usually from 46.2 µM), for inactives: at the top dose activity change, negative = growth inhibition, most hits filed as inhibitors. hit rate 15% among 420,000. AID 686978, 2013; also: nearly all actives have a fitted effect of over 55% in size
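Luminescent ATP content (CellTiter-Glo) served as the growth readout. Knockout chicken DT40 cells expressing human TDP1 were exposed to compounds without camptothecin for a minimum 48 hr at 37 °C.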
TDP1 block: blocks human tyrosyl-DNA phosphodiesterase 1 | Q9NUW8 | recombinant TDP1, AlphaScreen DNA substrate cleavage | Potency, µM (top dose mostly 130 µM), without a hit: at the top dose activity change, negative = inhibition, most hits filed as inhibitors | hit rate 0.28% among 350,000 | AID 485290; also: nearly all actives have a fitted effect of over 40% in size
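Signal: AlphaScreen proximity between streptavidin donor and anti-FITC acceptor beads on intact substrate. Reaction: Tdp1 1 nM, substrate 15 nM final, 5 min RT after 15 min compound preincubation.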
* = called active by the depositor; ? = inconclusive; . = no result given; ! = not active in a repeat; [ ] = dose if it differs, or a comment. Calls follow the shape of the dose curve; as a rule, active = well fitted curve in the direction sought with a large enough effect; inconclusive = small, poorly fitted or top-dose-only effect, or another doubt; inactive = no such curve, though single readings can be large; an effect the other way counts as inactive or inconclusive. % is scaled to controls: 0 for no effect and ±100 for the full control effect; potency is read from the fitted curve at half-maximal effect.

SMILES	Gal4-VP16 FLuc	DT40 TDP1 CPT	RORgamma inh	DT40 TDP1 no CPT	TDP1 block
CSc1nc(Sc2ccccc2)c2ccccc2n1	0%[0.365 µM]	-11%	-30%	-25%	-3%
CCCc1cnc(NCCNCC(O)COc2ccc(Cl)c(Cl)c2)nc1 (stereo not given)	2%	16µM*	0%	16µM*	1%
Cc1cc(C)cc(NC(=S)NN)c1	?	8%	7.9µM*	-23%	0%
CCC1(CC)Cc2ccccc2C(N)=C1C#N	-10%	21µM*	-34%	21µM*	2%
CN1/C(=C/C(=O)C2CC2)C(C)(C)c2ccccc21	?	?	-6%	23µM*	-1%
CCOC(=O)CN(C(=O)CCC(=O)Nc1cc(C)on1)C(C(=O)NC1CCCC1)c1cccnc1 (stereo not given)	-1%	-6%	2%	-10%	2%
Cc1ccccc1-n1c(O)c(/C=C/C=Nc2ccccc2)c(=O)[nH]c1=O	-10%	0%	-5%	0%	0%
Cc1cccc(Cl)c1NC(=O)N1CCN(c2ccnc3cc(Cl)ccc23)CC1	-4%	?	8%	13µM*	4%
CC(C)(C)c1nnc(NC(=S)Nc2ccccc2)s1	0.89µM*	?	0.28µM*	?	4%
CCOC(=O)N1CCC(NC(=O)C2CCCN(Cc3nc(-c4cccc(C)c4)oc3C)C2)CC1 (stereo not given)	?	5.8µM*	21%	2.6µM*	2%
COc1cc(NC(=O)c2cc3ccccc3cc2OC)ccc1NC(=O)c1cccs1	-12%	23µM*	0%	13µM*	0%
Cc1nc2ccccc2cc1C(=O)N/N=C/c1ccco1	?	-20%	?	0%	0%
Cc1ccc(NC(=O)CN(c2cc(C)cc(C)c2)S(=O)(=O)c2c(C)noc2C)nc1	-11%	?	-2%	?	-4%
CCNC(=O)C1(C)CCN(Cc2csc(-c3ccccc3)n2)C1 (stereo not given)	.	?	.	12µM*	.
COc1ccccc1NC(=O)C(=O)N/N=C/c1cccs1	3.2µM*	-8%	2µM*	-38%	4%
CCc1ccccc1NC(=O)COc1ccc2c(=O)c(Oc3cc(C)ccc3C)coc2c1	-18%	18µM*	23%	23µM*	-3%
CC(C)(C)NCC(O)COc1ccccc1C1CCCC1 (stereo not given)	.	?	.	15µM*	.
O=C(CNC(=S)NC(=O)c1ccc(Cl)cc1)c1ccccc1	13µM*	-6%	10µM*	?	-2%
CC(C)(C)NC(=O)CSc1nc(-c2ccccc2)cc(=O)[nH]1	-8%	2%	-7%	-12%	0%
COc1cccc(S(=O)(=O)NCC(=O)N2CCCCCC2)c1	1%	19%	-18%[1.91 µM]	-5%	.
O=C(O)Cc1cccc2c(=O)cc(-c3ccccc3)oc12	.	2%	.	-7%	.
CC1=C(/C=C/C(C)=C/C=C/C(C)=C/CO)C(C)(C)CCC1	?	?	19%	21µM*!	11%[56.1 µM]
CCC1CC2CC(NC(C)=O)C1C2 (stereo not given)	2%	0%	2%	-4%	6%
COc1ccc(/C=N/NC(=O)c2cc(-c3ccc4c(c3)OCO4)n[nH]2)cc1OC	-8%	18µM*	-21%	12µM*	7%
C/C(=N\Nc1nc2ccccc2s1)c1ccc2c(c1)OCO2	?	?	?	-94%	6%
SMILES	Gal4-VP16 FLuc	DT40 TDP1 CPT	RORgamma inh	DT40 TDP1 no CPT	TDP1 block
COc1ccccc1CCNC(=O)C1CCC(=O)N(C2CCCCCC2)C1 (stereo not given)	22%	0%	0%	-8%	2%
COc1cccc(CNc2nc(NC(C)C)nc3ccsc23)c1	.	23µM*	.	?	.
COC(=O)[C@@H](NC(=O)N(C1CCCCC1)C1CCCCC1)C(C)C	0%	11µM*	-5%	13µM*	-4%
CCc1ccc(CNC(=O)c2cnc(N3CCCCC3)c3ccccc23)cc1	.	23µM*	.	26µM*	-4%
CN(CC(=O)NC(=O)NCc1ccccc1)CC(=O)Nc1ccc(Cl)c(Cl)c1	.	26µM*	.	?	-2%
COc1ccc2c(c1)c(C(C)=O)c(C)n2CCc1ccc(OC)c(OC)c1	0%	-3%	-1%	-13%	.
Cn1cnc([N+](=O)[O-])c1Cl	2%	?	2%	?	.
Cc1ccc(NC(=S)N/N=C/c2c(C)[nH]c3ccccc23)cc1	4µM*	?	2µM*	29µM*	11%
COc1ccccc1CCNC(=O)C(=O)NCC(c1cccs1)S(=O)(=O)c1cccs1 (stereo not given)	.	?	.	?	5%
Cc1ccc(NC(=O)C2SC(=Nc3ccccc3)C(C(=O)Nc3ccc(Cl)cc3)=C2N)cc1 (stereo not given)	-1%	6.5µM*	13%	18µM*	3%
COC(=O)c1sc(=S)n(-c2cc(F)ccc2F)c1N	-1%	15µM*	2%	?	-2%
CCOC(=O)C1=C(C)Nc2nc(SCc3cccnc3)nn2C1c1ccc(OC)cc1 (stereo not given)	3%	?	-24%	?	4%
C=CCn1c(-c2ccccn2)n[nH]c1=S	.	-5%	.	3%	.
COc1cc(OC)c2c(-c3cccc(-c4sccc4C(C)=O)c3)cc(=O)oc2c1	?	3.7µM*	-15%	4.1µM*	0%[56.1 µM]
